Only some compounds are listed: those with a hit (about 3.7% of all), similar ones and a draw of the others.
Nrf2 activator – qHTS of Nrf2 Activators; 410,000 tested, 0.31% active; Potency, µM (highest dose often 46.1 µM), inactives show at the highest dose activation, actives largely listed as activators; AREc32 ARE-luciferase reporter (MCF7-derived line), luminescence, 24 h; AID 624171, 2012; also: potency is read from the fitted curve at half-maximal effect; % of control where 0% means no effect; nearly all actives have a fitted effect of over 65% in size
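For detection, Steady-Glo was added and plates sat 30 min at RT; before that, AREc32_Fluc cells grown overnight in OPTI-MEM/5% FBS had been treated with 23 nL compound for 24 hr at 37 deg C.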
ClpP mod – qHTS Assay for Activators of ClpP; ATP-dependent Clp protease proteolytic subunit (Bacillus subtilis (strain 168)), P80244; AID 651965, 2013; 340,000 tested, 1.9% active; purified B. subtilis ClpP, FRET peptide cleavage, 20 min; Potency, µM (top dose mostly 57.5 µM), without a hit: top-dose activity change, negative = active; active = well fitted falling curve with a large enough effect; inconclusive = small, poorly fitted or top-dose-only effect; inactive = no such curve, though single readings can be large or run the other way; also: potency is read from the fitted curve at half-maximal effect; the source files actives as falling curves though it sought activators and does not explain the sign; nearly all actives have a fitted effect of over 65% in size
Target sequence (P80244 whole entry, looked up): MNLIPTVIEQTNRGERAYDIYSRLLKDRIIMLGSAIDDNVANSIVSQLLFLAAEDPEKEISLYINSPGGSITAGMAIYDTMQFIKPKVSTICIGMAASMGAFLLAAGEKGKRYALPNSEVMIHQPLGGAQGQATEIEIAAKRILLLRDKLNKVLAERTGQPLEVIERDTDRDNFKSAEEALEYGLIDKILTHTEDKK
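ClpP 10 microg/mL final, pH 8 Tris/KCl buffer with BSA, glycerol, Tween-20; compound pinned in; FRET-FV substrate; RT 20 min; Ex320/Em430; ΔFRET vs ADEP 5.8 microM, DMSO, no enzyme.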
A549 tox-1 – Nrf2 qHTS screen for inhibitors: counterscreen for cytotoxicity | 390,000 tested, 0.16% active | Potency, µM (highest dose often 46 µM), inactives show top-dose activity change, negative = cytotoxicity, usual class: inhibitors | A549 ARE-Fluc cells, CellTiter-Fluor viability, 18-24 h; also: potency is read from the fitted curve at half-maximal effect; % is scaled to controls: 0 for no effect and ±100 for the full control effect
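Cytotoxicity counterscreen: CellTiter-Fluor fluorescence was measured in A549 ARE_Fluc cells after 18-24 h of compound exposure in a concentration series. The subsequent BugLite luminescent read reports ARE-luciferase activity.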
Nrf2 inh – Nrf2 qHTS screen for inhibitors. Potency, µM (top dose mostly 46 µM), inactives show top-dose activity change, negative = inhibition, actives largely listed as inhibitors. A549 ARE-Fluc reporter, luciferase luminescence, 18-24 h. 360,000 tested, 2.1% active; also: potency is read from the fitted curve at half-maximal effect; % is scaled to controls: 0 for no effect and ±100 for the full control effect; nearly all actives have a fitted effect of over 60% in size
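A549 ARE_Fluc cells (5000/well, 5% FBS OPTI-MEM) pre-incubated 2 h, then treated with compounds 18-24 h at 37C/5% CO2 in concentration-response. CellTiter-Fluor viability read first; BugLite luciferase luminescence after 15 min at room temperature gives Nrf2 activity.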
miR-21 reporter – qHTS Assay for Modulators of miRNAs and/orActivators of miR-21; HeLa miR-21 FLuc reporter, luciferase, 48 h; Potency, µM (top dose mostly 38.3 µM), for the others: at the top dose activity change, positive = activation, usual class: activators; 340,000 tested, under 10 active; AID 2288, 2010;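 also: % of control where 0% means no effect; miR-21 action dims this reporter so a rising signal means less miR-21 action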
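Luminescence from a firefly luciferase reporter carrying a miR-21 binding site downstream, stably expressed under a CMV promoter in HeLa cells that make miR-21 endogenously, reports miRNA modulation after 48 h compound exposure up to approximately 40uM final.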
IL2 activator – qHTS of IL-2 Activators; 360,000 tested, 0.065% active; IL-2 activation reporter assay, cell-based qHTS; stimulated with anti-CD3/CD4/CD28 beads; in transgenic mouse T cells; activation, % (series mostly up to about 46 µM); in the data active = activation above about 50%; inconclusive = mostly about 30% to 49%; also: 0% is about no effect
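Readout is EGFP and DsRed signal by fluorescent plate cytometry after 18 h at 37 degrees C. Transgenic mouse T cells (750/well) received compound for 60 min before bead stimulation (anti-CD3, anti-CD4, anti-CD28); memory T cells served as non-tolerant control.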
FLuc enzyme inh – Nrf2 qHTS screen for inhibitors: Purified Fluc Biochemical Counterscreen for Hit Validation. shares compounds with Nrf2 inh. AID 720522, 2013. 1,400 tested, 4% active. Potency, µM (highest dose often 57.5 µM), for the others: top-dose activity change, negative = inhibition, most hits filed as inhibitors. purified firefly luciferase, luminescence inhibition; also: potency is read from the fitted curve at half-maximal effect; % is scaled to controls: 0 for no effect and ±100 for the full control effect; nearly all actives have a fitted effect of over 65% in size
Target sequence (P08659 whole entry, looked up): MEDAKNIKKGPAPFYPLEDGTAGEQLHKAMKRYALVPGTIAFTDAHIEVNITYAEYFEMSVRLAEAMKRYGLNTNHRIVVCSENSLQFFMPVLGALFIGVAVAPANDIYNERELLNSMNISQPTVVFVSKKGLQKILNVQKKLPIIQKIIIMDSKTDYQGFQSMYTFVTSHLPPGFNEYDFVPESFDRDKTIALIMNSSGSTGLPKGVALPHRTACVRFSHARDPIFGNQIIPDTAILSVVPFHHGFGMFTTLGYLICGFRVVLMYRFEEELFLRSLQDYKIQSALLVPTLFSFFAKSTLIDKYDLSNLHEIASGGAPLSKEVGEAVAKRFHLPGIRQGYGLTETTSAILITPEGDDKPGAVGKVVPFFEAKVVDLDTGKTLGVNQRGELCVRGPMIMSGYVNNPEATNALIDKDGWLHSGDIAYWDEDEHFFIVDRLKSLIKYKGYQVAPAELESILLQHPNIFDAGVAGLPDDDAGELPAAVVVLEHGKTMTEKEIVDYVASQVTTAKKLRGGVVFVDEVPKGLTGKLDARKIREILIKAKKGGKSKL
A549 tox-2 – Nrf2 qHTS screen for inhibitors: A549 ARE-Fluc Cytotoxicity Counterscreen for Hit Validation; Potency, µM (top dose mostly 46.1 µM), for the others: at the highest dose activity change, negative = cytotoxicity, actives largely listed as inhibitors; AID 720523, 2013; A549 ARE-Fluc cells, cytotoxicity counterscreen; 1,400 tested, 2% active; shares compounds with Nrf2 inh;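 also: potency is read from the fitted curve at half-maximal effect; cells exposed to compounds for 18 to 24 hours; % is scaled to controls: 0 for no effect and ±100 for the full control effect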
Nrf2 ARE inh – Nrf2 qHTS screen for inhibitors: Nrf2 A549 ARE-Fluc Confirmation Assay for Hit Validation. AID 720524, 2013. Potency, µM (series often up to 46.1 µM), for the others: at the top dose activity change, negative = inhibition, most hits filed as inhibitors. shares compounds with Nrf2 inh. A549 ARE-firefly luciferase reporter, luminescence. 1,400 tested, 74% active; also: potency is read from the fitted curve at half-maximal effect; % is scaled to controls: 0 for no effect and ±100 for the full control effect; nearly all actives have a fitted effect of over 65% in size
Active calls of the source: *; u = inconclusive; x = not tested or not shown; [ ] = dose if it differs, or a comment. Unless noted, calls follow the shape of the dose curve; as a rule, active = well fitted curve in the direction sought with a large enough effect; inconclusive = small, poorly fitted or top-dose-only effect, or another doubt; inactive = no such curve, though single readings can be large; an effect the other way counts as inactive or inconclusive.

SMILES	Nrf2 activator	ClpP mod	A549 tox-1	Nrf2 inh	miR-21 reporter	IL2 activator	FLuc enzyme inh	A549 tox-2	Nrf2 ARE inh
Cc1cc(C(=O)NC2CCCc3c2cnn3-c2ccc(C(C)(C)C)cc2)n[nH]1 (stereo unspecified)	3.7%	-0.2%	13.1%	4.61µM*	7.5%	-1.0	u	-10.7%	16.4µM*
CC(C)n1c(CN(C)Cc2ccccc2)nc2c1c(=O)n(C)c(=O)n2C	-0.5%	x	-17.5%	0.461µM*	19.4%	-0.5	1.9%	-3.2%	4.11µM*
CCCCCCCCNc1ccc(/C=C/c2ccnc3ccccc23)cc1	x	0.5%	x	x	x	x	x	x	x
Cc1ccc2c(c1)[nH]c1c(N3CCN(Cc4ccccc4)CC3)ncnc12	-1.6%	u	u	8.2µM*	29.9%	-2.8	-29.1%	u	11.6µM*
COc1ccc(CCNC(=O)c2ccc3c(c2)nc2n3CCOC2)cc1OC	0.4%	-0.6%	-7.5%	x	-14.2%	x	x	x	x
CC1CCCCC1NS(=O)(=O)c1ccc(S(=O)(=O)NCc2ccncc2)cc1 (stereo unspecified)	-0.5%	-0.4%	-14.4%	2.31µM*	13.6%	-1.3	0.7%	-10.6%	3.66µM*
Cc1ccc(NC(=O)COc2ccc(N(C)C(=O)C(C)(C)C)cc2)cc1S(=O)(=O)N1CCCCC1	0.1%	-0.9%	u	3.66µM*	x	-0.5	-15.2%	u	5.17µM*
COc1ccc(CN(C)C(=O)c2cccc(NC(=O)CC3SC(N4CCCCC4)=NC3=O)c2)c(OC)c1 (stereo unspecified)	-1.3%	x	-25.5%	8.2µM*	x	-4.4	-19.4%	-16.0%	6.51µM*
O=C(Nc1ccc(S(=O)(=O)N2CCCCC2)cc1)c1ccc(CN2CCOCC2)cc1	-0.7%	-2.1%	-4.0%	4.61µM*	u	-2.5	-0.9%	1.6%	7.31µM*
CCN(CC)CCCNC(=O)Cn1nc(C)n2c(cc3sccc32)c1=O	0.5%	-24.6%	6.4%	1.5%	-0.3%	x	x	x	x
COc1ccc(NC(=O)c2ccc(Cl)c(S(=O)(=O)N3CC(C)OC(C)C3)c2)cn1 (stereo unspecified)	3.2%	1.3%	-5.0%	2.59µM*	x	-0.9	1.0%	-7.5%	7.31µM*
COc1ccc(OC)c(C(=O)CSc2ncc3c(n2)-c2ccccc2N(Cc2ccccc2C)S3(=O)=O)c1	0.8%	-3.2%	13.2%	u	-0.4%	x	x	x	x
CCCCCCCn1c2c(c(=N)c3ccccc31)CCC2	0.4%	3.8%	u	2.31µM*	u	-2.8	2.7%	u	1.46µM*
COc1ccc(OC)c(/C=C/C(=O)N(C)CC(=O)Nc2cc(C)ccc2C)c1	0.8%	0.5%	1.7%	-1.6%	-11.3%	-3.4	x	x	x
CC(C)(C)c1ccc(C(=O)Nc2cc(-c3ccccc3)nn2-c2ccccc2)cc1	-1.0%	u	-7.5%	x	-1.1%	x	x	x	x
CCOc1cc(S(=O)(=O)NCc2ccncc2)ccc1Cl	-0.2%[9.22 µM]	x	-10.5%	1.03µM*	16.7%	-3.9	-1.4%	-0.6%	1.3µM*
COc1ccc(OC)c(NC(=O)C(C)Oc2ccc(Br)cc2)c1 (stereo unspecified)	0.2%	x	4.1%	-5.9%	-8.2%	-0.7	x	x	x
O=C(COc1ccccc1Cl)OCc1cc(=O)n2nc(C3CCCCC3)sc2n1	-1.6%	-3.6%	0.9%	u	-2.7%	x	x	x	x
O=C(Nc1ccc(S(=O)(=O)N2CCCC2)cc1)c1ccc(CN2CCOCC2)cc1	4.8%	1.0%	-13.5%	4.11µM*	25.0%	-0.2	-1.9%	-7.8%	8.2µM*
COc1ccc(OC)c(CNc2ncnc3onc(C)c23)c1	2.8%	-0.9%	2.6%	-25.7%	2.0%	x	x	x	x
COc1cc(OC)c(C2SCCN2S(=O)(=O)c2ccc(F)cc2)cc1OC (stereo unspecified)	0.2%	0.2%	16.9%	16.1%	-0.9%	0.1	x	x	x
Cc1cc(C)c2c(N)c3cccc(C)c3nc2n1	-2.3%	0.8%	-9.3%	7.31µM*	u	-6.0	-12.3%	-1.7%	3.26µM*
CCOC(=O)N1CCC(Nc2cc(C)nc3c(-c4ccccc4OC)c(C)nn23)CC1	3.1%	u	23.7%	9.2µM*	16.4%	-1.7	-1.0%	-25.3%	11.6µM*
O=S1(=O)CCOC[C@H](c2ccccc2)N1Cc1ccc(Cl)c(Cl)c1	x	1.3%	x	x	x	x	x	x	x
CC[n+]1c(/C=C2\Sc3ccccc3N2C)ccc2cccc(C)c21	-1.5%	0.6%	u	3.66µM*	u	159.9*	-14.0%	6.51µM*	2.59µM*
SMILES	Nrf2 activator	ClpP mod	A549 tox-1	Nrf2 inh	miR-21 reporter	IL2 activator	FLuc enzyme inh	A549 tox-2	Nrf2 ARE inh
C(=C\c1nc2ccccc2o1)/c1ccc2c(c1)OCO2	x	8.2%	x	x	x	x	x	x	x
Cc1ccc(CCNc2ncnc3onc(C)c23)cc1	4.7%	1.1%	-1.4%	9.2µM*	19.9%	x	u	0.1%	5.8µM*
CCN1/C(=C/C=C/c2sc3ccccc3[n+]2CC)Sc2ccccc21	-0.6%	0.9%	-4.9%	1.3µM*	x	-0.3	u	11.6µM*	2.59µM*
Cn1nccc1C(=O)Nc1cc(Cl)ccc1Cl	3.1%	-0.2%	1.3%	2.91µM*	x	-0.7	-14.9%	-1.0%	5.8µM*
Cc1ccc(-c2csc(=S)n2CC(=O)OCC(=O)NC(C)C(C)C)cc1 (stereo unspecified)	3.1%	1.1%	-2.7%	-23.0%	-0.5%	-2.9	x	x	x
N#Cc1c(-c2ccc3c(c2)OCO3)csc1N	6.2%	-3.4%	-11.0%	-10.4%	-33.0%	-3.4	x	x	x

Bioassay records (PubChem BioAssay)
